In PubChem BioAssay:
For some of these results: Entries with a potency or affinity are not part of this list. Active and inactive are the calls of the source. Unless noted, the rule behind the calls is not given here.

Columns and labels:
[1] = antimalarial activity against Dd2 strain (AID 2302;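 active = growth inhibition above 50% at the single 2 µM test dose, taken to imply half-maximal potency below 2 µM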;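 note: 0% = DMSO untreated growth and 100% = chloroquine plus artemisinin killed control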); details: P. falciparum Dd2 in RBCs, LDH growth readout, 72 h; at 2 µM; stronger effect = higher value
[2] = human hepatoma cell viability loss – ATP luminescence, cytotoxicity control for P. falciparum antimalarial project, primary screen (AID 2303;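 active = inhibition above 50%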;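 note: 0% = DMSO wells and 100% = digitonin-killed cells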); details: HepG2 viability, 24-48 h, at 10 µM, stronger effect = higher value
[3] = target: L-lactate dehydrogenase (Plasmodium falciparum (isolate CDC / Honduras)) (UniProt Q27743); experiment: PfLDH activity inhibition – cell lysate, 3D7 strain, counter-screen for P. falciparum growth inhibition project (AID 2304);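 note: 0% = vehicle and 100% = reference inhibitor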; details: P. falciparum 3D7 crude extract, LDH APAD/NBT absorbance; at 2 µM; stronger effect = higher value
Sequence of L-lactate dehydrogenase (Plasmodium falciparum (isolate CDC / Honduras)) (Q27743 whole entry, looked up): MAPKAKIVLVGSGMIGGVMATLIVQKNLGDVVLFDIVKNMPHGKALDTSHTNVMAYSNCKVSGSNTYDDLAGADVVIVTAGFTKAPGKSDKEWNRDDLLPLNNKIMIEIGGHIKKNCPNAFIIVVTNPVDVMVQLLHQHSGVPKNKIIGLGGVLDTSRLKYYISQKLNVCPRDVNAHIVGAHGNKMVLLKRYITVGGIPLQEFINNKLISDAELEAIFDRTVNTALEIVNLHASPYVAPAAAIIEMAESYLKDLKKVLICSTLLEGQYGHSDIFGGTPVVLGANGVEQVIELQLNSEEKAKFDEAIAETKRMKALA

[4] = inhibition of 3D7 malaria parasite growth – strain 3D7 (AID 2306);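 note: 0% = DMSO wells and 100% = chloroquine plus artemisinin control wells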; details: P. falciparum 3D7 erythrocytic growth, LDH absorbance, 72 h; at 2 µM; stronger effect = higher value
[5] = target: Calcium-dependent protein kinase 1 (Plasmodium falciparum (isolate 3D7)) (UniProt P62344); experiment: PfCDPK1 kinase inhibitors, biochemical, TCAMS library (AID 1159585; cut-off not given, nearly all actives have IC50 up to about 0.98 µM;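 note: inhibitors leave more ATP so luminescence rises with inhibition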); details: recombinant PfCDPK1, Kinase-Glo ATP depletion luminescence
Sequence of Calcium-dependent protein kinase 1 (Plasmodium falciparum (isolate 3D7)) (P62344 whole entry, looked up): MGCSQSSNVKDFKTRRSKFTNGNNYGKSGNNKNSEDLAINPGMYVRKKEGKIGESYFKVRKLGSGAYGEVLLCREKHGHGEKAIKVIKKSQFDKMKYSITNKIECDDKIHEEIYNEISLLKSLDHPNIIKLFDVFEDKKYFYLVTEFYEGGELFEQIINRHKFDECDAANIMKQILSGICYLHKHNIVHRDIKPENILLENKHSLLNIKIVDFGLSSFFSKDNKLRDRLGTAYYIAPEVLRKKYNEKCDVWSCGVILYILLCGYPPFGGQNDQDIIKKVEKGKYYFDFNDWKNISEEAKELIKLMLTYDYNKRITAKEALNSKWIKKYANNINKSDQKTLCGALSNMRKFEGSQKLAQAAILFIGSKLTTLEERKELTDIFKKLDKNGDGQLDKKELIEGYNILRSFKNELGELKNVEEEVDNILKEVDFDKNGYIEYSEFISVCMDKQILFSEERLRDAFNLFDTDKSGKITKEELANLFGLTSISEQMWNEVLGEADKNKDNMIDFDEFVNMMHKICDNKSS

[6] = target: Plasmodium falciparum protein kinase 6 (PK6, PF3D7_1337100) (UniProt Q8IDW1); experiment: PfPK6 kinase inhibitors, biochemical, TCAMS library (AID 1159586); details: recombinant PfPK6, Kinase-Glo ATP depletion luminescence
Sequence of Plasmodium falciparum protein kinase 6 (PK6, PF3D7_1337100) (Q8IDW1 1-305): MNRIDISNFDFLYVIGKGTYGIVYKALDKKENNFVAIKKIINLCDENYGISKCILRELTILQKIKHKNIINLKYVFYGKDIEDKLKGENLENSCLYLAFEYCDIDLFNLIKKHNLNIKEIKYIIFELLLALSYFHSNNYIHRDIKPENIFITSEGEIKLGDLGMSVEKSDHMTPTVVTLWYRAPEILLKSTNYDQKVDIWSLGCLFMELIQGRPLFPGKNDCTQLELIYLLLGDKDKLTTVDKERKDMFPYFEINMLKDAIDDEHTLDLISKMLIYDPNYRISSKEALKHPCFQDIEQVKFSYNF

[7] = target: Protein kinase 7 (PK7), Plasmodium falciparum 3D7 (PF3D7_0213400) (UniProt Q7YTF7); experiment: inhibition of Plasmodium PK7 catalytic activity – biochemical, TCAMS antimalarial set, Kinase-Glo luminescence (AID 1159587); details: recombinant PfPK7, Kinase-Glo ATP depletion luminescence
Sequence of Protein kinase 7 (PK7), Plasmodium falciparum 3D7 (PF3D7_0213400) (Q7YTF7 1-343): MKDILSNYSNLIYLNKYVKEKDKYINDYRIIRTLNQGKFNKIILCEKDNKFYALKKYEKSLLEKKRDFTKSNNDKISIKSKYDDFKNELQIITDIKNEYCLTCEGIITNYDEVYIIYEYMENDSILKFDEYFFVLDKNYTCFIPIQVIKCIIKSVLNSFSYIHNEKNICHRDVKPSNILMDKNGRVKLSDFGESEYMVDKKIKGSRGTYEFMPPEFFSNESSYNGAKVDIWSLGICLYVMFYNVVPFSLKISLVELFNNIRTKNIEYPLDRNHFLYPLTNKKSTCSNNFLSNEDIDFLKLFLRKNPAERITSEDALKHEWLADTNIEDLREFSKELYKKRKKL

[8] = target: Calcium-dependent protein kinase 4 (Plasmodium falciparum (isolate 3D7)) (UniProt Q8IBS5); experiment: PfCDPK4 kinase inhibitors, biochemical, TCAMS library (AID 1159588; cut-off not given, nearly all actives have IC50 up to about 0.91 µM); details: recombinant PfCDPK4, Kinase-Glo ATP depletion luminescence
Sequence of Calcium-dependent protein kinase 4 (Plasmodium falciparum (isolate 3D7)) (Q8IBS5 whole entry, looked up): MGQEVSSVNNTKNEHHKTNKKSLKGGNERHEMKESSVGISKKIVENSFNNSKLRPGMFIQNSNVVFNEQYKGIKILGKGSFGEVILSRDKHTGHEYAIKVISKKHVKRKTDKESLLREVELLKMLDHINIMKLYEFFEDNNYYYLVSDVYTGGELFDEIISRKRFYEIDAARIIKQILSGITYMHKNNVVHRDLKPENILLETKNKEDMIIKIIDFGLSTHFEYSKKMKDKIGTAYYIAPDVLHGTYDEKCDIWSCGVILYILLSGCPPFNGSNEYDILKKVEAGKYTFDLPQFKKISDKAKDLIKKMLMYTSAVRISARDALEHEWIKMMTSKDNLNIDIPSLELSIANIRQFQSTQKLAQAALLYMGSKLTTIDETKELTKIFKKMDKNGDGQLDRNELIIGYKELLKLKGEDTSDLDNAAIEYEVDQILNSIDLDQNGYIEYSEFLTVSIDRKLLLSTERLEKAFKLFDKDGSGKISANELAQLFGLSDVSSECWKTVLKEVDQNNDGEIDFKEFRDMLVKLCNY

CC[C@H]1CN2CC[C@@H]1C[C@H]2[C@H](O)c1cc(N2CCC(O)(c3ccc(Cl)cc3)CC2)nc2ccc(OC)cc12
active: growth inhibition [1] 98% | growth inhibition [4] 101%
inactive: inhibition [2] 21% | inhibition [3] -8% | outcome [5] | outcome [6] | outcome [7] | outcome [8]

Cc1[nH]c2cc(F)ccc2c1C1=CCN(CCCCC2(C)C(=O)Nc3ccccc32)CC1 (centres undefined)
inactive: inhibition [2] 13% | inhibition [3] -8% | outcome [5] | outcome [6] | outcome [7] | outcome [8]
active: growth inhibition [1] 90% | growth inhibition [4] 93%

COc1ccc(F)cc1-c1csc(N(c2ccc(F)cc2)C2CCNCC2)n1
active: growth inhibition [4] 94%
inactive: growth inhibition [1] -3% | inhibition [2] 15% | inhibition [3] -1% | outcome [5] | outcome [6] | outcome [7] | outcome [8]

CC(C)CNCc1cccc(-c2ccc(CN(C(=O)c3cccs3)C3CCN(Cc4ccccc4)CC3)cc2)c1
inactive: growth inhibition [1] 40% | inhibition [2] 22% | inhibition [3] 3% | outcome [5] | outcome [6] | outcome [7] | outcome [8]
active: growth inhibition [4] 85%

NCC(=O)c1cc2c(cc1N)OCCO2
active: inhibition [2] 64% | growth inhibition [4] 89%
inactive: growth inhibition [1] 42% | inhibition [3] 0% | outcome [5] | outcome [6] | outcome [7] | outcome [8]

Cc1ccccc1CNCC(O)c1cccc(C(F)(F)F)c1 (centres undefined)
inactive: inhibition [2] 5% | inhibition [3] -4% | outcome [5] | outcome [6] | outcome [7] | outcome [8]
active: growth inhibition [1] 77% | growth inhibition [4] 99%

Cc1cc(C)c(CC(C)NCC(O)c2cccc(C(F)(F)F)c2)c(C)c1 (centres undefined)
inactive: inhibition [2] 0% | inhibition [3] 5% | outcome [5] | outcome [6] | outcome [7] | outcome [8]
active: growth inhibition [1] 99% | growth inhibition [4] 100%

CN(CC(=O)N1CCN(S(=O)(=O)c2cccc(Cl)c2)CC1CN1CCCC1)c1ccc(Cl)c(Cl)c1 (centres undefined)
inactive: growth inhibition [1] 32% | inhibition [2] 32% | inhibition [3] -1% | outcome [5] | outcome [6] | outcome [7] | outcome [8]
active: growth inhibition [4] 89%

Cc1c(C(=O)NC2CCC(CN3CCC(c4c[nH]c5ccccc45)CC3)CC2)cnn1-c1c(Cl)cc(Cl)cc1Cl (centres undefined)
active: growth inhibition [1] 97% | inhibition [2] 53% | growth inhibition [4] 100%
inactive: inhibition [3] 4% | outcome [5] | outcome [6] | outcome [7] | outcome [8]

COc1cc2nc(N(C)C3CCN(Cc4ccccc4)CC3)nc(N)c2cc1OC
inactive: inhibition [2] 19% | inhibition [3] 1% | outcome [5] | outcome [6] | outcome [7] | outcome [8]
active: growth inhibition [1] 93% | growth inhibition [4] 99%

O=C(c1cc(C(=O)NCc2ccc(Cl)cc2)c(=O)n(Cc2ccc(Cl)cc2)c1)c1cc(Cl)ccc1O
active: growth inhibition [4] 80%
inactive: growth inhibition [1] 4% | inhibition [2] 6% | inhibition [3] -1% | outcome [5] | outcome [6] | outcome [7] | outcome [8]

O=C(NC1CCC(CN2CCC(c3c[nH]c4ccccc34)CC2)CC1)c1cc2cccc([N+](=O)[O-])c2[nH]1 (centres undefined)
active: growth inhibition [1] 101% | growth inhibition [4] 103%
inactive: inhibition [2] 36% | inhibition [3] -1% | outcome [5] | outcome [6] | outcome [7] | outcome [8]

CC(Cc1ccc(SCCSc2ccccc2)cc1)NCC(O)c1cccc(Cl)c1 (centres undefined)
active: growth inhibition [1] 96% | growth inhibition [4] 98%
inactive: inhibition [2] 4% | inhibition [3] -7% | outcome [5] | outcome [6] | outcome [7] | outcome [8]

Cn1nc(-c2ccc(S(=O)(=O)N3CCC(CN4CCC(c5c[nH]c6ccccc56)CC4)CC3)s2)cc1C(F)(F)F
active: growth inhibition [4] 93%
inactive: growth inhibition [1] 48% | inhibition [2] 16% | inhibition [3] -6% | outcome [5] | outcome [6] | outcome [7] | outcome [8]

COC(=O)CN(C(=O)/C=C/c1ccc(Cl)c(Cl)c1)C1CCC(CN2CCC(c3c[nH]c4ccccc34)CC2)CC1 (centres undefined)
inactive: inhibition [2] 31% | inhibition [3] -1% | outcome [5] | outcome [6] | outcome [7] | outcome [8]
active: growth inhibition [1] 69% | growth inhibition [4] 100%

S=C(NCC1CCCCC1)NC1CCC(CN2CCC(c3c[nH]c4ccccc34)CC2)CC1 (centres undefined)
active: growth inhibition [4] 88%
inactive: growth inhibition [1] 10% | inhibition [2] 29% | inhibition [3] 6% | outcome [5] | outcome [6] | outcome [7] | outcome [8]

COC(=O)c1ccc(CC(C)NCC(O)c2cccc(Oc3cccc(C(F)(F)F)c3)c2)cc1 (centres undefined)
inactive: inhibition [2] 19% | inhibition [3] 2% | outcome [5] | outcome [6] | outcome [7] | outcome [8]
active: growth inhibition [1] 73% | growth inhibition [4] 91%

COc1ccc2nc(-c3ccc(F)cc3)cc([C@@H](O)[C@@H]3C[C@@H]4CCN3CC4C=NO)c2c1 (some centres undefined)
active: growth inhibition [1] 94% | growth inhibition [4] 100%
inactive: inhibition [2] 14% | inhibition [3] -2% | outcome [5] | outcome [6] | outcome [7] | outcome [8]

O=C(/C=C/c1cccs1)NC1CCC(CN2CCC(c3c[nH]c4ccccc34)CC2)CC1 (centres undefined)
inactive: growth inhibition [1] 29% | inhibition [2] 33% | inhibition [3] -1% | outcome [5] | outcome [6] | outcome [7] | outcome [8]
active: growth inhibition [4] 82%

CC[C@H]1CN2CC[C@H]1C[C@H]2[C@H](OC(=O)c1ccccc1)c1cc(C#N)nc2ccc(OC)cc12
active: growth inhibition [4] 97%
inactive: growth inhibition [1] 49% | inhibition [2] 19% | inhibition [3] -2% | outcome [5] | outcome [6] | outcome [7] | outcome [8]

Cc1cc2ccc(CNCCc3ccccc3Br)cc2nc1N
inactive: growth inhibition [1] 48% | inhibition [2] -1% | inhibition [3] 1% | outcome [5] | outcome [6] | outcome [7] | outcome [8]
active: growth inhibition [4] 101%

CC[C@H]1CN2CC[C@@H]1C[C@H]2[C@H](O)c1ccnc2ccc(OC)cc12
active: growth inhibition [1] 61% | growth inhibition [4] 100%
inactive: inhibition [2] -8% | inhibition [3] -4% | outcome [5] | outcome [6] | outcome [7] | outcome [8]

CC(Cc1ccc(C(C)(C)C)cc1)NCC(O)c1ccccc1 (centres undefined)
inactive: inhibition [2] 5% | inhibition [3] 3% | outcome [5] | outcome [6] | outcome [7] | outcome [8]
active: growth inhibition [1] 89% | growth inhibition [4] 94%

CC(=O)C1(c2ccccc2)CCN(CCC2(c3ccc(Cl)c(Cl)c3)CN(C(=O)Nc3cc(F)cc(F)c3)CCO2)CC1 (centres undefined)
inactive: growth inhibition [1] 20% | inhibition [2] 2% | inhibition [3] -1% | outcome [5] | outcome [6] | outcome [7] | outcome [8]
active: growth inhibition [4] 86%

CC(=O)Nc1ccc(CN2CCC(N(C)c3cc(NC(=O)c4ccc(F)cc4)ccn3)CC2)cc1
inactive: growth inhibition [1] 5% | inhibition [2] 0% | inhibition [3] -1% | outcome [5] | outcome [6] | outcome [7] | outcome [8]
active: growth inhibition [4] 95%

CCOC(C(=O)OCC1CCCN1C)(c1ccccc1)c1ccccc1 (centres undefined)
inactive: growth inhibition [1] 3% | inhibition [2] 13% | inhibition [3] 6% | outcome [5] | outcome [6] | outcome [7] | outcome [8]
active: growth inhibition [4] 97%

COC(=O)c1ccc(CC(C)NCC(O)c2cccc(I)c2)cc1 (centres undefined)
active: growth inhibition [1] 54% | growth inhibition [4] 87%
inactive: inhibition [2] 15% | inhibition [3] -2% | outcome [5] | outcome [6] | outcome [7] | outcome [8]

CCCCC/C=C/C(=O)NC1CCC(CN2CCC(c3c[nH]c4ccccc34)CC2)CC1 (centres undefined)
active: growth inhibition [4] 87%
inactive: growth inhibition [1] 11% | inhibition [2] 19% | inhibition [3] -1% | outcome [5] | outcome [6] | outcome [7] | outcome [8]

Oc1ccccc1CNCC(O)c1cc(C(F)(F)F)cc(C(F)(F)F)c1 (centres undefined)
active: growth inhibition [1] 100% | growth inhibition [4] 99%
inactive: inhibition [2] 15% | inhibition [3] 4% | outcome [5] | outcome [6] | outcome [7] | outcome [8]

CC(C)C[C@H](Nc1ccc(C#N)c2ccccc12)C(=O)N[C@@H]1CCCc2ccccc21
active: growth inhibition [1] 100% | growth inhibition [4] 99%
inactive: inhibition [2] 38% | inhibition [3] 10% | outcome [5] | outcome [6] | outcome [7] | outcome [8]

CC(C)CNCc1ccc(-c2ccc(CN(C(=O)Nc3ccccc3)C3CCN(Cc4ccccc4)CC3)cc2)cc1
active: growth inhibition [1] 61% | growth inhibition [4] 101%
inactive: inhibition [2] 27% | inhibition [3] -4% | outcome [5] | outcome [6] | outcome [7] | outcome [8]

O=C(Cc1c(-c2ccccc2)[nH]c2ccccc12)NC1CCC(CN2CCC(c3c[nH]c4ccccc34)CC2)CC1 (centres undefined)
inactive: inhibition [2] 31% | inhibition [3] 1% | outcome [5] | outcome [6] | outcome [7] | outcome [8]
active: growth inhibition [1] 75% | growth inhibition [4] 103%

O=C(c1cc(C(=O)NCc2ccc(Cl)cc2)c(=O)n(Cc2ccc(Cl)cc2)c1)c1cc(F)ccc1O
inactive: growth inhibition [1] 2% | inhibition [2] 7% | inhibition [3] -2% | outcome [5] | outcome [6] | outcome [7] | outcome [8]
active: growth inhibition [4] 93%

O=C(/C=C/c1cc(C(F)(F)F)ccc1F)NC1CCC(CN2CCC(c3c[nH]c4ccccc34)CC2)CC1 (centres undefined)
inactive: inhibition [2] 5% | inhibition [3] -5% | outcome [5] | outcome [6] | outcome [7] | outcome [8]
active: growth inhibition [1] 66% | growth inhibition [4] 101%

O=C(NC1CCC(CN2CCC(c3c[nH]c4ccccc34)CC2)CC1)C1(O)c2ccccc2-c2ccccc21 (centres undefined)
inactive: growth inhibition [1] 46% | inhibition [2] 22% | inhibition [3] -4% | outcome [5] | outcome [6] | outcome [7] | outcome [8]
active: growth inhibition [4] 85%

COc1ccccc1CNCC(O)c1cc(C(F)(F)F)ccc1C(F)(F)F (centres undefined)
active: growth inhibition [1] 95% | growth inhibition [4] 101%
inactive: inhibition [2] 10% | inhibition [3] 5% | outcome [5] | outcome [6] | outcome [7] | outcome [8]

CN1[C@@H]2CC[C@H]1c1cc(NC(=O)c3cc(-c4ccc(Cl)cc4)cs3)ccc12
active: inhibition [2] 62% | growth inhibition [4] 90%
inactive: growth inhibition [1] 35% | inhibition [3] -2% | outcome [5] | outcome [6] | outcome [7] | outcome [8]

COc1ccc(C(=O)[C@H]2C[C@@H]2CN2CC=C(c3c[nH]c4cccc(Br)c34)CC2)cc1
inactive: inhibition [2] 32% | inhibition [3] -3% | outcome [5] | outcome [6] | outcome [7] | outcome [8]
active: growth inhibition [1] 67% | growth inhibition [4] 88%
